Screening data (PubChem)
Hits are enriched below; roughly 2.8% of the tested compounds scored in any of these assays.
Giardia killer = Giardia lamblia killing. activity change, % at 7.66 µM, hits read low. 0.15% of 340,000 active. AID 540267. Giardia lamblia trophozoite viability; in the data active = activity change below about -80%; inconclusive = between about -30% and that limit;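 note: parasites exposed to compound for two days anaerobically before the ATP read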
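Luminescent ATP signal served as the viability read-out, measured 15-30 min after adding ATP detection reagent to trophozoites that had been incubated with compounds for 48 hrs at 37 deg C anaerobically at 100 cells/well.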
D3 ag = activates the human D3 dopamine receptor. P35462. D3R DiscoveRx beta-arrestin cells, luminescence, 90 min. max activation, %. 0.58% of 410,000 active; in the data active = max activation above about 30%
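Agonist mode: compounds and dopamine controls were applied to plated cells for 90 min at 37 degrees C after an overnight attachment at 1500 cells/well. Luminescent read-out followed 30 - 60 minutes at room temperature with DiscoveRx detection reagent.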
B2AR arrestin = beta2AR (human) beta-arrestin recruitment activity | 0.02% of 330,000 active | P07550 | Potency, µM (series often up to 46.1 µM), usual class: activators | beta-arrestin recruitment to beta2AR, cell-based reporter; active = well fitted activation curve with a large enough effect; inconclusive = small, poorly fitted or top-dose-only effect; note: nearly all actives have a fitted effect of over 65% in size
Target sequence (P07550 whole entry, looked up): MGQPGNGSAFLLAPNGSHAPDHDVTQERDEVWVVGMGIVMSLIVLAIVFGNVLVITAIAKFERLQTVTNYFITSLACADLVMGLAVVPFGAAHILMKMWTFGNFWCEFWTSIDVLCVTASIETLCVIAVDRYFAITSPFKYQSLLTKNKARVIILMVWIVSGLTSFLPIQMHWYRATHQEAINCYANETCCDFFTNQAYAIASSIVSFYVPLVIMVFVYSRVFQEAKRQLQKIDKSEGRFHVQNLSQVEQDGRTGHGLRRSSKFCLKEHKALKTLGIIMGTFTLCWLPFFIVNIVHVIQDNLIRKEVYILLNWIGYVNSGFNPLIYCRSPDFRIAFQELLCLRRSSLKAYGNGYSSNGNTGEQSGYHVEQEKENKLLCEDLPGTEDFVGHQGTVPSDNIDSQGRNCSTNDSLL
DRD3 antagonist = D3 dopamine receptor (human) antagonism; P35462; D3R cells, DiscoveRx beta-arrestin luminescence, antagonist mode; stronger effect = lower value; max response, negative = inhibition, %; 2.5% of 360,000 active; AID 652054; in the data active = max response below about -50%; inconclusive = no clear call, values can overlap the other calls
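Cells plated overnight at 1500 cells/well, then exposed to library compounds with dopamine controls for 90 minutes at 37 degrees C. DiscoveRx reagent added for 30–60 minutes at room temperature; luminescence read, quantitative HTS format.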
Each line names hits and unclear results; the compound was inactive in the other large screens.

COc1cc(-c2nnc(COC(=O)c3nn(CC(C)C)c(=O)c4ccccc34)o2)cc(OC)c1OC	D3 ag 56
COc1cc(NC(=O)c2ccc(Br)cc2)c(OC)cc1NC(=O)c1ccccc1	Giardia killer inconclusive
O=S(=O)(c1ccc(F)cc1F)N1CCN(c2nc(-c3cccs3)nc3ccccc23)CC1	none (no result: D3 ag, B2AR arrestin, DRD3 antagonist)
CCOc1ccc2c(c1)sc1nc(=O)n(-c3ccc(Cl)c(Cl)c3)c(=O)n12	none (no result: Giardia killer, B2AR arrestin, DRD3 antagonist)
Cc1ccccc1NC(=S)NNc1ncc(C(F)(F)F)cc1Cl	DRD3 antagonist -93.1
C1=CC2CC1CC2CN1CCN(Cc2ccccc2)CC1 (stereo unspecified)	DRD3 antagonist -53
Cc1c2cnn(CC(=O)NCCc3ccccc3)c(=O)c2c(C)n1Cc1ccccc1Cl	none (no result: Giardia killer, B2AR arrestin, DRD3 antagonist)
Cc1nc(C(=O)Nc2cc(F)cc(Cl)c2)sc1C1(C)CC(c2ccccc2)=NO1 (stereo unspecified)	D3 ag 41 (no result: B2AR arrestin)
COc1ccc(C=C2CS(=O)(=O)CC(=Cc3ccc(OC)cc3)C2=O)cc1	DRD3 antagonist -64 (no result: Giardia killer, B2AR arrestin)
COc1cc2c(cc1OC)C1C/C(=N\O)C(CC(C)C)CN1CC2 (stereo unspecified)	DRD3 antagonist -58
COC(=O)C1=[N+]([O-])OC(C(=O)OC)C1c1c[nH]c2ccccc12 (stereo unspecified)	DRD3 antagonist -56
COc1ccc(C(=O)NC2CC3CCCC(C2)N3Cc2ccccc2)cc1OC (stereo unspecified)	DRD3 antagonist -94
CS(=O)(=O)c1ccc(C(=O)OCC(=O)Nc2ccc(OC(F)(F)F)cc2)cc1[N+](=O)[O-]	none (no result: D3 ag, B2AR arrestin, DRD3 antagonist)
Cc1cc2c(NCCc3ccccc3)ncnc2s1	none
Cc1ccc(NC(=O)c2ccc(-n3nncc3-c3ccccc3)cc2)cc1	none (no result: D3 ag, B2AR arrestin, DRD3 antagonist)
O=C(c1ccccc1Cl)n1nc(-c2cccnc2)nc1NCc1ccc(F)cc1	none (no result: Giardia killer, B2AR arrestin, DRD3 antagonist)
Cc1cccc2cc(CN(Cc3nnnn3C3CCCCC3)C3CCCC3)c3nnnn3c12	DRD3 antagonist -65
CCS(=O)(=O)N1CCN(CC2CC3C=CC2C3)CC1 (stereo unspecified)	DRD3 antagonist -72
O=c1cc(CN2CCN(Cc3ccccc3)CC2)c2ccc(O)cc2o1	none
CC(C)C(=O)Nc1cccc(COc2ccc(CN(Cc3ccccc3)C(=O)OC(C)(C)C)cc2)c1	D3 ag 36 (no result: B2AR arrestin)
O=C(NCCC1=CCCCC1)C1CCC(CNc2nc(=S)[nH]c3ccccc23)CC1 (stereo unspecified)	DRD3 antagonist -83
O=C(Nc1ccc(Br)cc1)c1cc(Br)c(Br)s1	none (no result: Giardia killer, B2AR arrestin, DRD3 antagonist)
Cc1cc(C)n(CCOc2nonc2N)n1	none
COc1ccc(C(CNC(=O)COc2ccc(Cl)c(C)c2)N2CCOCC2)cc1 (stereo unspecified)	none (no result: Giardia killer, B2AR arrestin, DRD3 antagonist)
OC(CNCc1ccco1)COc1ccccc1 (stereo unspecified)	DRD3 antagonist -55
CCC(C(=O)N1CCN(c2cccc(Cl)c2)CC1)c1ccccc1 (stereo unspecified)	DRD3 antagonist -59
COc1cc(CNC(=O)c2ccc3c(c2)N(C)C(=O)C2CCCCN32)cc(OC)c1OC (stereo unspecified)	none (no result: Giardia killer, B2AR arrestin, DRD3 antagonist)
Cc1cccc(NS(=O)(=O)c2ccc3oc(=O)c4ncn(C)c4c3c2)c1C	D3 ag 42 (no result: Giardia killer, B2AR arrestin, DRD3 antagonist)
CC1CN(C(=O)CCC(=O)NCCCN2CCN(Cc3ccccc3)CC2)c2cc(Cl)ccc2O1 (stereo unspecified)	DRD3 antagonist -90
C=C1CCN(C(C)C(=O)OCc2ccc(C)cc2)S(=O)(=O)c2ccccc21 (stereo unspecified)	none (no result: D3 ag, B2AR arrestin, DRD3 antagonist)
Cc1ccccc1N=C1NC(=O)/C(=C/c2cccn2C)S1	none
Cn1c(N)cc(=O)n(Cc2ccccc2)c1=O	none
Cc1ccc2c(=O)[nH]c(Cc3ccccc3C(=O)O)nc2c1	D3 ag 40
